# Assay outcomes (PubChem)
# This is a sample that favours compounds with a hit; in the whole collection about 6.6% have one here.
# GRIN3A LBD mod: NR3A (human) ligand-binding domain modulation; NR3A LBD differential scanning fluorimetry, Tm shift; 0% = protein alone, 100% = glycine-bound protein; AID 1259313; actives 2.5% (n = 340,000); Tm shift relative to glycine control, % at 25 µM;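 active = melting temperature shift of at least 10% of the positive control shift, at one fixed dose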
# CSC inhib: cancer stem cell inhibition; cancer stem cell-like cells viability, luminescence; inhibition, % at 7.5 µM; actives 1.1% (n = 300,000); AID 2717; in the data active = inhibition above about 75%; tested in HMLE shEcad cells
# Mdm2 MdmX PPI: disrupts the human Mdm2-MdmX interaction. O15151+Q00987. SaOS-2 split-luciferase Mdm2/MdmX complementation, luminescence. inhibition, % at 8 µM. actives 3% (n = 330,000). AID 485346;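 active = inhibition of at least 50% at 8 µM in the primary screen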
# Target sequence (O15151 whole entry, looked up): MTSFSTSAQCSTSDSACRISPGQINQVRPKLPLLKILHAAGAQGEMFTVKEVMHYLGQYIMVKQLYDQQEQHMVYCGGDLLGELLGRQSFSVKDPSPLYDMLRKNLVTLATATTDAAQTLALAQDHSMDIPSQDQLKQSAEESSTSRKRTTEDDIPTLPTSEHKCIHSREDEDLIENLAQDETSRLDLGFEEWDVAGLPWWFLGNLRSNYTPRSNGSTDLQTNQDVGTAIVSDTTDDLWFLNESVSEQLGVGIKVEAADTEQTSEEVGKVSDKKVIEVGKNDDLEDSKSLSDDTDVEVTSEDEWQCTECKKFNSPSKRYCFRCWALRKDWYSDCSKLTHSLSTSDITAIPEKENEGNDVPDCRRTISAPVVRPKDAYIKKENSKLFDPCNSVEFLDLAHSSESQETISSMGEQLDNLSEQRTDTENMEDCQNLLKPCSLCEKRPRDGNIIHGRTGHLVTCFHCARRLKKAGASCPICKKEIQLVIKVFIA
# Target sequence (Q00987 whole entry, looked up): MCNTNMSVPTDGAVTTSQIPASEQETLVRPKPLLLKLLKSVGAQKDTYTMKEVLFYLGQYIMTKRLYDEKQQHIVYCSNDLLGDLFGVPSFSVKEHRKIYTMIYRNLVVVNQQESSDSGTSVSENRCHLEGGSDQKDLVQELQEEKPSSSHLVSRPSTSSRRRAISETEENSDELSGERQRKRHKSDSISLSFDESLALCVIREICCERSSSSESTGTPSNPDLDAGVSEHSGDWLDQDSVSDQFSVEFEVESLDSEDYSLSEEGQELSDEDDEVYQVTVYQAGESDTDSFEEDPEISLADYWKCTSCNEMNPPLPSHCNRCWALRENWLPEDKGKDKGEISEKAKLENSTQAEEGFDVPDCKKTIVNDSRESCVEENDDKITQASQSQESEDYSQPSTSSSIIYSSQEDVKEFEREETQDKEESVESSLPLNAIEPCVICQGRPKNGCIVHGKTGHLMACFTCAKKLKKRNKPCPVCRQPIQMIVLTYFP
# Gli-Sufu block: antagonists of Gli-Sufu signaling; Sufu-KO-LIGHT fibroblasts, Gli luciferase reporter luminescence; inhibition, % at 5 µM; actives 0.74% (n = 340,000); AID 588413;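 active = inhibition above about 55%, limit read from the data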;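 note: 0% = DMSO-treated cells and 100% = wells with medium but no cells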
# Beta apoptosis: blocks beta cell apoptosis; INS-1E cytokine-induced death, ATP luminescence, 48 h; percent of positive-control rescue, neutral wells zero; protection from apoptosis, % (concentration not given with the values); actives 0.8% (n = 300,000); AID 435005;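 active = Every replicate reaches about 75%, or at least half do and their mean reaches it too, limit read from the data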;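 note: 0% = cytokine-treated negative control wells and 100% = positive control rescue; higher means more ATP so stronger rescue from cytokine killing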
# MPTP block: blocks calcium-induced mitochondrial swelling | isolated mouse mitochondria, Ca2+ swelling absorbance, 30 min | inhibition, % at 10 µM | actives 1.4% (n = 360,000) | AID 602449;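 active = inhibition of 50% or more, scaled per plate between neutral and stimulator controls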;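 note: 0% = DMSO wells given calcium and 100% = 1 mM EGTA wells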
# Mdm2 MdmX conf: confirmation of human Mdm2/MdmX interaction inhibitors. shares compounds with Mdm2 MdmX PPI. actives 55% (n = 10,000). Mdm2-MdmX binding, luminescent assay. inhibition, % at 8 µM. AID 489028; in the data active = inhibition above about 40%
# FLuc counter: inhibits full-length luciferase, flagging false Mdm2/MdmX hits; actives 77% (n = 6,200); SaOS-2 full-length luciferase counterscreen, luminescence; inhibition, % at 8 µM; shares compounds with Mdm2 MdmX PPI;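 active = mean inhibition at 8 µM reaching about 37%, which flags the compound as non-specific, limit read from the data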;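 note: p53-null SaOS-2 cells with luciferase driven by a doxycycline-inducible promoter; compound on cells about two nights before reading with doxycycline added after day one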
# Active calls of the source: *; / = no result given.
SMILES,GRIN3A LBD mod,CSC inhib,Mdm2 MdmX PPI,Gli-Sufu block,Beta apoptosis,MPTP block,Mdm2 MdmX conf,FLuc counter
O=C(Nc1ccc(F)cc1F)c1ccc(S(=O)(=O)N2CCCCC2)cc1,-2,-10,-12,-6,-5,2,/,/
COc1ccc(N2CCN(C(=O)Cn3cnc4c(cnn4-c4ccc(C)cc4)c3=O)CC2)cc1,-1,-28,61*,5,-5,-1,-7,/
O=C1CC(=C(c2ccccc2)c2ccccc2)C(=O)N1CCCCN1CCN(c2cccc(Cl)c2)CC1,-4,113*,60*,11,-4,12,37,/
O=C(Nc1ccc(N2CCN(C(=O)c3ccccc3F)CC2)cc1)c1cncc(Br)c1,0,6,63*,-10,-4,2,62*,21
Cc1ccc(NC(=O)c2c(C(F)(F)F)nn(C)c2SCc2ccc(Cl)cc2)cc1C,-12,31,13,-14,7,36,/,/
CC1(C(=O)O)CCCN(C(=O)c2cc3ccccc3s2)C1 (centres undefined),/,/,/,/,/,0,/,/
O=S(=O)(c1cccs1)N1CCN(CCOc2ccc(Cl)cc2)CC1,-2,24,14,4,-6,-3,/,/
COc1ccc(-c2c(C)nc3c(-c4ccsc4)cnn3c2N)cc1,5,8,-7,-46,1,4,/,/
O=C(N/N=C/c1cc(Br)c(O)c(Br)c1O)c1cccnc1,2,55,-11,16,34,0,/,/
COc1ccc(/C=C2\SC(=S)N(CCC(=O)Nc3cccc(O)c3)C2=O)cc1OC,2,10,21,-9,5,-1,/,/
Cc1ccccc1/C(N)=N/OC(=O)c1ccc(F)cc1,-2,-12,65*,-18,/,1,-3,/
O=C(N/N=C\c1c(O)ccc2ccccc12)c1cncc(Br)c1,0,98*,83*,85*,88*,34,76*,27
Cc1ccc(Cc2cnc(NC(=O)/C(C#N)=C/c3ccc(-c4ccc([N+](=O)[O-])cc4)o3)s2)cc1,-4,2,58*,6,2,0,5,/
S=C(NCCN(C1CCCCC1)C1CCCC1)Nc1cccc(Cl)c1,-2,34,62*,29,12,2,37,63*
CNC[C@H](CC1CCCCC1)NC[C@H](Cc1ccccc1)NCCC12CC3CC(CC(C3)C1)C2,-8,-18,100*,-11,114*,6,100*,52*
O=C(NCc1cccs1)c1ccc2sc(C3=C[C@@H](O)[C@@H](O)[C@@H](CO)O3)nc2c1,/,/,/,/,/,1,/,/
O=C(Nc1ccccc1[N+](=O)[O-])c1cc2ccccc2nc1Cl,0,/,64*,0,-8,1,-26,/
O=C(CCN=C1NS(=O)(=O)c2ccccc21)NCc1ccccc1F,1,-9,34,-5,-4,-1,/,/
Cc1cc(C)cc(OCC(=O)NN2C(=O)c3ccccc3C2=O)c1,0,-5,10,-2,-1,-1,/,/
CCOC(=O)c1c(C)oc2c1C(=O)c1ccccc1C2=O,-1,85*,54*,-4,84*,3,25,/
COc1ccc(C(=O)Nc2cccc(NC(C)=O)c2)cc1,/,/,/,/,/,1,/,/
Cc1nc([N+](=O)[O-])c(Br)n1CC(=O)c1ccc(Br)cc1,0,34,63*,5,-10,0,10,/
CSCCC(NC(=O)c1cccc([N+](=O)[O-])c1)c1nc2ccccc2[nH]1 (centres undefined),-9,-7,12,-10,2,6,/,/
CCCC1=NN2C(=N)/C(=C\c3cc(C)n(Cc4ccccc4)c3C)C(=O)N=C2S1,-5,4,-4,-7,0,32,/,/
Cc1ccc(C(=O)O/N=C/c2c(N3CCOCC3)n(C)c3ccccc23)cc1,-10,-7,51*,12,99*,1,40*,7
SMILES,GRIN3A LBD mod,CSC inhib,Mdm2 MdmX PPI,Gli-Sufu block,Beta apoptosis,MPTP block,Mdm2 MdmX conf,FLuc counter
O=C(Cc1ccccc1)NNC(=O)Nc1ccc(Cl)c(Cl)c1,-3,9,22,-4,-13,7,/,/
CC(=O)/C(C#N)=C1\NC(=O)C(Cc2cc(Cl)ccc2Cl)S1 (centres undefined),-2,72,96*,3,14,40,83*,31
COc1cccc2sc(N(CCCN(C)C)C(=O)c3ccc(S(=O)(=O)N4CCc5ccccc5C4)cc3)nc12,1,-1,62*,11,1,0,23,/
CC(=O)NC(c1ccc(F)c(F)c1)c1nc(-c2cccc(F)c2)cs1 (centres undefined),/,/,/,/,/,0,/,/
NC1=NC[C@@H](Cc2ccc(O)cc2)N1CCc1cc(C(F)(F)F)cc(C(F)(F)F)c1,2,10,14,-3,-6,2,/,/
CC(NC(=O)CN(c1cccc(C(F)(F)F)c1)S(=O)(=O)c1ccc(Cl)c([N+](=O)[O-])c1)c1ccccc1 (centres undefined),-2,98*,82*,-1,7,35,55*,35
CCc1ccc2nc(NC(=O)C3CSC4(C)CCC(=O)N34)sc2c1 (centres undefined),-2,14,-27,-19,-1,-1,/,/
CN(C)c1ncnc2c1ncn2C1OC(CO)C(O)C1O (centres undefined),1,/,76*,-2,69,2,43*,20
CC(=O)Nc1cc2ccccc2oc1=O,-1,12,14,-4,-1,2,/,/
O=C(Nc1ccc(Cl)c(S(=O)(=O)N2CCOCC2)c1)c1ccc(OCC2CCCO2)cc1 (centres undefined),-3,-1,75*,37,4,5,65*,60*
O=C1c2cc(F)ccc2-n2c1nc1ccccc1c2=O,/,39,63*,6,62,1,34,23
Cc1nc2c(C)cccc2cc1C(=O)N/N=C/c1ccc(C(=O)O)cc1,0,0,-15,-8,-7,-1,/,/
CN(CC(=O)Nc1ccc(F)cc1)C(=O)CNC(=O)C1CCCCC1,0,/,5,-5,-4,0,/,/
O=C(c1nn2c(C(F)(F)F)cc(-c3ccco3)nc2c1Br)N1CCCc2ccccc21,-3,68,57*,1,6,-3,44*,48*
COc1ccc(S(=O)(=O)Nc2cccc3ccc(O)cc23)cc1,-2,60,60*,-5,9,24,57*,52*
